The record followed here is PubChem BioAssay (NCATS).

Assay [1] concerns Zika virus NS2B-NS3 protease (linked construct). Briefly: Primary screen NINDS Rhodamine qHTS for Zika virus inhibitors (AID 1347160). Further: nearly all actives have a fitted effect of over 55% in size. Further: potency means the concentration at half of the fitted maximal effect. The procedure, abridged:
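Kinetic fluorescence (Ex 480 nm, Em 540 nm) over 15 min with 1.5 microM Rhodamine110 peptide and 25 nM linked protease.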
(In general: qHTS replaces the single test concentration by a dilution series.)

Assay [2] in a line: SW1088 Cancer Cell Toxicity qHTS against the NCATS CANVASS Library (AID 1347350). Further: nearly all actives have a fitted effect of over 75% in size. Further: potency means the concentration at half of the fitted maximal effect. The procedure, abridged:
(§1)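 ATP content after 72 h treatment, detected by CellTiter-Glo luminescence (15min room-temperature development), reflects cell viability. Wells contained 1000 cells and received compounds at 11 concentrations.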

Assay [3] in a line: COV-362 Cancer Cell Toxicity qHTS against the NCATS CANVASS Library (AID 1347352). Further: potency means the concentration at half of the fitted maximal effect. In short, it runs like this: (§2)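 Cells at 1000/well were given compound 4 h after plating in an 11-point series. Viability was read by CellTiter-Glo luminescence after 72 h at 37 degrees C.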
The nature of assay [4]: UWB1.289-WTBRCA1 Cancer Cell Toxicity qHTS against the NCATS CANVASS Library (AID 1347354). Further: potency means the concentration at half of the fitted maximal effect. In short, it runs like this:
as §2

Assay [5] in a line: HEK-293 Cancer Cell Toxicity qHTS against the NCATS CANVASS Library (AID 1347355). Further: nearly all actives have a fitted effect of over 65% in size. Further: potency means the concentration at half of the fitted maximal effect. The procedure, abridged:
as §2

For assay [6], the system named is NAD(P)H diaphorase (Clostridium kluyveri). Briefly: Diaphorse counterscreen qHTS: Assay Interference Panel against the NCATS CANVASS Library (AID 1347362). The procedure, abridged: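 Counterscreen for coupling-enzyme interference: resorufin fluorescence from resazurin/NADH turnover, read after 5 min at room temperature. Compounds were tested over an 11-point series after 15 min dark preincubation with diaphorase in PBS-Tween.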
Background: A counterscreen serves to expose hits that act by an unwanted route or on another target.

A short description of assay [7]: KB-8-5-11 Cancer Cell Toxicity qHTS against the NCATS CANVASS Library (AID 1347364). Further: nearly all actives have a fitted effect of over 75% in size. The procedure, abridged:
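KB-8-5-11 cells, 500/well in DMEM + 10% FBS, given compounds in an 11-point series. Incubated 72 h at 37 °C. Viability by CellTiter-Glo luminescence. Confirmation also run with 1 uM tariquidar.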

Assay [8] is described as follows: SDT Cancer Cell Toxicity qHTS against the NCATS CANVASS Library (AID 1347365). Further: nearly all actives have a fitted effect of over 60% in size. Further: potency means the concentration at half of the fitted maximal effect. The procedure, abridged: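 SDT dog glioma cells (500/well) exposed to an 11-point compound series for 72 hr at 37C, 5% CO2. Cytotoxicity read as ATP content by CellTiterGlo luminescence; bortezomib titration as control.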
Assay [9] is described as follows: G06 Cancer Cell Toxicity qHTS against the NCATS CANVASS Library (AID 1347368). Further: nearly all actives have a fitted effect of over 60% in size. Further: potency means the concentration at half of the fitted maximal effect. In short, it runs like this: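 G06 dog glioma cells, 500 per well, exposed 72 hr at 37C, 5% CO2 to compounds in an 11-point series. Cytotoxicity read as ATP content by CellTiterGlo luminescence.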
For assay [10], the target named is Nuclear receptor subfamily 1 group I member 3 (Homo sapiens) (UniProt Q14994). Briefly: qHTS for Constitutive Androstane Receptor (CAR) Antagonist screened against the NCATS CANVASS Library (AID 1347372).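 Further: cells stimulated with 50 nM CITCO agonist so inhibition reflects antagonism; luciferase from CYP2B6 promoter reporter driven by hCAR in HepG2 cells; series mostly up to about 46 µM.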 The procedure, abridged: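 HepG2-CYP2B6-hCAR double-stable cells plated, 4hr attach; cpd pin-transferred; CITCO 50 nM final; 24hr 37C/5% CO2; CellTiter-Fluor 1hr (fluorescence), then ONE-Glo luminescence.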

Assay [11] in a line: qHTS for Hypoxia signaling pathway (HIF-1) agonists against the NCATS CANVASS Library (AID 1347375). Further: potency means the concentration at half of the fitted maximal effect. The procedure, abridged: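 HRE-bla ME-180 cells (0.5% dialyzed FBS) were pre-incubated 5 hrs at 37C, then exposed to compounds in an 11-point series for 17 hrs. Read-out was CCF4-AM beta-lactamase FRET (460/530 nm emissions), with CellTiter-Glo viability in the same wells.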

Assay [12] in a line: qHTS for Activators of p53 Stress Response Pathway screened against the NCATS CANVASS Library (AID 1347388). In short, it runs like this: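 Beta-lactamase reporter driven by p53 response elements in HCT-116 cells, read as the 460 nm/530 nm emission ratio after CCF4 loading, following 16 h of exposure to an 11-point series. Cell viability was measured in the same wells by CellTiter-Glo luminescence.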

Assay [13] can be described thus: qHTS assay for small molecule disruptors of mitochondrial membrane potential screened against the NCATS CANVASS Library (AID 1347389). Further: nearly all actives have a fitted effect of over 60% in size. Further: potency means the concentration at half of the fitted maximal effect. In short, it runs like this:
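HepG2 cells (2,000/well) plated overnight, then exposed to compounds in 11-point qHTS series for 1 h at 37C before 30 min Mito-MPS dye; depolarization read as fall in red aggregate (590 nm) to green monomer (535 nm) fluorescence.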

Assay [14] is described as follows: qHTS for activators of dead-cell proteases activity screened against the NCATS CANVASS Library (AID 1347392).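 Further: luminescence from protease leaking out of membrane-damaged cells cleaving impermeant substrate; rising signal means more cytotoxicity.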 In short, it runs like this:
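Compounds are pin-transferred onto attached HepG2 cells, giving 11 final concentrations. After 5 h at 37C, AAF-aminoluciferin reagent is added and luminescence is recorded at room temperature.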

A short description of assay [15]: qHTS for inhibitors of Wild type Zika virus screened against the NCATS CANVASS Library (AID 1347396).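 Further: ATP luminescence of surviving cells so rescue from viral cell killing; series mostly up to about 46 µM.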 The procedure, abridged:
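Protection against wild-type Zika cytopathic effect is measured in African green monkey Vero 766 cells exposed to an 11-point compound series. Surviving cells are quantified by CellTiter Glo luminescence after 72 h.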

A short description of assay [16]: Redox Reaction Profiling qHTS: Assay Interference Panel against the NCATS CANVASS Library (AID 1347401). Further: potency means the concentration at half of the fitted maximal effect. The procedure, abridged: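 Cell-free redox surrogate: 5 uM resazurin + 200 uM DTT, 50 mM HEPES pH 7.3/50 mM NaCl; cpds pinned, 11-pt qHTS; Ex525/Em598 read t0 and t=15 min, dark.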
Assay [17] can be described thus: A2780 Cisplatin Sensitive Ovarian Cancer Cell Toxicity qHTS against the NCATS CANVASS Library (AID 1347353). Further: potency means the concentration at half of the fitted maximal effect; nearly all actives have a fitted effect of over 60% in size. The procedure, abridged:
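A2780 cells, 750/well, settled 4 h at 37 °C, then treated with an 11-point compound series for 72 h. Viability was read as ATPLite luminescence after 10 min at room temperature, with bortezomib as control.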

Assay [18] is described as follows: DH5-alpha competent E. coli microbial cell viability qHTS against the NCATS CANVASS Library (AID 1347377). Conditions: outcome: dose series up to 46.1 µM unless noted. The procedure, abridged: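 DH5-alpha E. coli suspension was exposed to an 11-point compound series overnight at 37 °C. Viable cells quantified by ATP luminescence (BacTiter-Glo) after 20 min at room temperature.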

Assay [19] can be described thus: qHTS for activators of Nrf2/ARE signaling pathway screened against the NCATS CANVASS Library (AID 1347391). Further: nearly all actives have a fitted effect of over 60% in size. Further: potency means the concentration at half of the fitted maximal effect. The procedure, abridged: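 ARE-bla HepG2 beta-lactamase reporter cells exposed to compounds for 16 h at 37C; CCF4 substrate 2 h, fluorescence at ex 405 nm, em 460/530 nm. Viability by CellTiter-Glo luminescence.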
Assay [20] is described as follows: Panc-1005 Cancer Cell Toxicity qHTS against the NCATS CANVASS Library (AID 1347349). Further: nearly all actives have a fitted effect of over 60% in size. Further: potency means the concentration at half of the fitted maximal effect. The procedure, abridged:
as §1

Results filed as inconclusive are left out. Active and inactive are the calls of the source. The call rests on the fitted dose curve; in most records, active means well fitted curve in the direction sought with a large enough effect; inconclusive means small, poorly fitted or top-dose-only effect, or another doubt; inactive means no such curve, though single readings can be large; an effect the other way counts as inactive or inconclusive.

Nuclear receptor subfamily 1 group I member 3 (Homo sapiens), sequence (Q14994 whole entry, looked up): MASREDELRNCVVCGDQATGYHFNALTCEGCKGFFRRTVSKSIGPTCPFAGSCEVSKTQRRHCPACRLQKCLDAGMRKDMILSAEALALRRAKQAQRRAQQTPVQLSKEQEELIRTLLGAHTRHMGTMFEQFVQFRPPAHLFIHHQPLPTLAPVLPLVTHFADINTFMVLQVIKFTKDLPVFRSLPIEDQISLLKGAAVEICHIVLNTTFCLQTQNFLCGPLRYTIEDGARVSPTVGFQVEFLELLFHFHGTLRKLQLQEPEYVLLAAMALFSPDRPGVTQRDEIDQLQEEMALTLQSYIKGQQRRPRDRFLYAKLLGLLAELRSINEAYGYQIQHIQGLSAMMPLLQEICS

Take `C=C(C)CC[C@H](Cc1c(O)cc(O)c2c1O[C@H](c1ccc(O)cc1O)CC2=O)C(=C)C`: the Potency in assay [1] is 19.6 µM (active); in [2] it was 21.1 µM (active); in assay [13], 18.6 µM (active). In addition, the Potency entry in [3], in assay [4], in assay [5], in [6], in assay [7] and in assay [8] was “inactive” each time. Besides, the Potency entry in assay [9], in [10], in [11], in assay [12], in assay [14] and in assay [15] was “inactive” each time. Also, the Potency entry in assay [16] was “inactive”.

In the case of `COc1ccc(/C=C2\COc3cc(O)ccc3C2=O)cc1`, the Potency was 22 µM (active) in assay [1], 14.8 µM (active) in assay [17], 20.9 µM (active) in assay [13] and 8.31 µM (active) in assay [19]. Further, the Potency entry in assay [3], in assay [4], in assay [6], in [9], in assay [10] and in assay [11] was “inactive” throughout. For the same compound, the Potency result in [14] and in assay [16] was “inactive” throughout. The result in [18] was inactive.

Take `C/C1=C/[C@@H](C)[C@H](O)C/C=C/CC/C=C/C(=O)O[C@@H]1[C@H](C)C(=O)/C=C/CC1CC(=O)NC(=O)C1`: the Potency in [1] is 44 µM (active); in assay [20], 11.9 µM (active); in [2], 21.1 µM (active); in [17], 3.72 µM (active); in assay [5], 7.43 µM (active); in [8], 9.35 µM (active). Also, the Potency is 14.8 µM (active) in assay [9], 2.34 µM (active) in assay [19] and 24.1 µM (active) in assay [16]. Further, the Potency entry in assay [6], in [7], in [11], in assay [14] and in assay [15] was “inactive” in each case. Besides, the call in [18] was inactive.

`C=C1C(=O)O[C@H]2C[C@H](C)[C@@H]3CC(=O)C(C)=C3[C@H](O)[C@H]12`: the Potency result in [1], in [2], in assay [6], in assay [12], in assay [15] and in assay [16] was “inactive” throughout. Also, the Potency is 18.8 µM (active) in assay [20]; 2.96 µM (active) in [17]; 7.43 µM (active) in assay [5]; 16.6 µM (active) in [8]; 7.43 µM (active) in [9].

Regarding `CC(C)=CCC/C(C)=C/Cc1c(O)c(CC=C(C)C)c(O)c2c(=O)c3cc(O)ccc3oc12`, the Potency in [1] is 9.84 µM (active); in [20], 14.9 µM (active); in [2], 9.43 µM (active); in assay [3], 18.8 µM (active); in assay [17] it was 14.8 µM (active); in assay [4], 14.9 µM (active). Moreover, the Potency in assay [8] is 20.9 µM (active); in [9], 23.5 µM (active); in assay [11], 13.3 µM (active); in assay [13], 1.86 µM (active); in [19], 2.63 µM (active). Besides, the Potency result in assay [6], in assay [10] and in [16] was “inactive” each time. In addition, in [18], the compound was classed as inactive.

On to `C=CC(C)(C)C(=O)[C@@H](C)[C@@H]1CC[C@](C)(C=C)O1`, for which the Potency entry in [1], in assay [20], in assay [2], in assay [3], in assay [4] and in assay [5] was “inactive” in each case. For the same compound, the Potency entry in [6], in assay [7], in assay [8], in assay [9], in [10] and in assay [11] was “inactive” in each case. Moreover, the Potency entry in assay [12], in assay [13], in assay [19], in [14] and in assay [15] was “inactive” each time. The compound was classed as inactive in assay [18].

`CCCCCC[C@H](CCCCC[C@@H](O)C(N)=O)OC(=O)[C@@H]1CC=CN1C(=O)c1ccccc1O`: the Potency in assay [1] was 62.1 µM (active). Besides, the Potency result in assay [20], in assay [3], in [5], in assay [7], in assay [10] and in assay [11] was “inactive” each time. For the same compound, the Potency result in assay [12], in [13], in assay [19], in [14], in [15] and in assay [16] was “inactive” in each case.
